HPGD block: HPGD (human) dehydrogenase inhibition; P15428; AID 894; 150,000 compounds, 4.3% hits; purified HPGD, NADH fluorescence kinetic, PGE2 substrate; Potency, µM, for the others: at the top dose activity change, negative = inhibition, usual class: inhibitors; active = well fitted inhibition curve with a large enough effect, not every such curve was filed as active; inconclusive = small, poorly fitted or top-dose-only effect, or another doubt; inactive = no such curve, though single readings can be large or run the other way; note: potency is the fitted concentration of half-maximal effect
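20 nM HPGD preincubated 15 min at room temperature with compound in 50 mM Tris-HCl pH 8, 0.01% Tween 20. Started with 1 mM NAD+ and 30 uM prostaglandin E2; NADH fluorescence (360/450 nm) read 5 times over 30-s intervals, last minus first.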
ALDH1A1 inh: blocks purified human ALDH1A1 activity | P00352 | Purified ALDH1A1, NADH fluorescence, propionaldehyde substrate | AID 1030 | Potency, µM (highest dose often 75.3 µM), for inactives: top-dose activity, negative = inhibition, usual class: inhibitors | 220,000 compounds, 7.3% hits; active = well fitted inhibition curve with a large enough effect, not every such curve was filed as active; inconclusive = small, poorly fitted or top-dose-only effect, or another doubt; inactive = no such curve, though single readings can be large or run the other way;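 note: potency is the fitted concentration of half-maximal effect; plate controls were no enzyme wells and a reference inhibitor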
NPSR antagonist: blocks cAMP signaling of the human neuropeptide S receptor; 220,000 compounds, 1% hits; CHO-NPSR cells, cAMP TR-FRET, antagonist mode; Potency, µM (series often up to 38.3 µM), without a hit: at the top dose activity change, negative = inhibition, most hits filed as inhibitors; Q6W5P4; note: potency is the fitted concentration of half-maximal effect; nearly all actives have a fitted effect of over 50% in size
Target sequence (Q6W5P4 whole entry, looked up): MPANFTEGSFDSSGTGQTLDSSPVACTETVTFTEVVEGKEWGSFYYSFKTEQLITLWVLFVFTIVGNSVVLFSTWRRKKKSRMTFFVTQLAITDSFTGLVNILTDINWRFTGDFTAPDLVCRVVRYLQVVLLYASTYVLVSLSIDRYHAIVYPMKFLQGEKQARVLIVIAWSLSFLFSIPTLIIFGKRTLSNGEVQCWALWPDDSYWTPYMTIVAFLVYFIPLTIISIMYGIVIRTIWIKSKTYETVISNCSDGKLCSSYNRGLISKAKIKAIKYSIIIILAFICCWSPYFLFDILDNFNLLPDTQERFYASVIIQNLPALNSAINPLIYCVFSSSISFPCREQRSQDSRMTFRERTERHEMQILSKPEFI
IMPase Li inh: cell-permeable IMPase inhibitors with lithium potentiation | CHO-M1 cells, IP1 TR-FRET (IP-One), carbachol + lithium | 210,000 compounds, 0.35% hits | Potency, µM (highest dose often 59.4 µM), for inactives: at the highest dose activity, negative = IMPase inhibition, actives largely listed as inhibitors | AID 1457;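 note: IP1 builds up when IMPase is blocked and the TR-FRET signal falls; potency is the fitted concentration of half-maximal effect; plate controls were basal vehicle for no effect and high inhibitor control for full effect; nearly all actives have a fitted effect of over 50% in size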
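CHO cells stably expressing M1 receptor (2000/well, cultured 16–30 h) treated 30 min at 37C with compound plus low lithium. Cytosolic IP1 by TR-FRET (665/620 ratio and 620 channel) after 10 min lysis; AC50 by Hill fit.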
12-hLO inh: inhibitors of human 12-lipoxygenase (ALOX12). P18054. purified 12-hLO, xylenol orange hydroperoxide absorbance. Potency, µM (series often up to 57.1 µM), for the others: at the highest dose activity change, negative = inhibition, hits mostly inhibitors. 150,000 compounds, 0.12% hits; note: potency is the fitted concentration of half-maximal effect; nearly all actives have a fitted effect of over 55% in size
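Xylenol orange chromogenic assay: hydroperoxide from 12hLO oxidises Fe(II), giving red-shifted Fe(III)-XO absorbance. Conditions: 150 nM enzyme, 40 uM arachidonic acid, 25 mM Hepes pH 7.0, 0.01% Triton X-100, 30 min, room temperature.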
IMPase cell inh: IMPase inhibition in cells; CHO-M1 cells, IP1 accumulation, HTRF TR-FRET ratio; inhibition (IP1 accumulation), % at 46.1 µM; 120,000 tested, under 10 active; active = well fitted curve in the direction sought with a large enough effect in the signal ratio, not every such curve was filed as active; inconclusive = small, poorly fitted or top-dose-only effect, or a change in a side signal; inactive = no such curve, though single readings can be large or run the other way; the % refers to the signal ratio;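 note: cells stimulated with carbachol in lithium chloride buffer; plate controls were DMSO basal wells for no effect and reference inhibitor wells for full effect; higher means more IMPase inhibition seen as more IP1 and lower FRET ratio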
Target sequence (P97697 whole entry, looked up): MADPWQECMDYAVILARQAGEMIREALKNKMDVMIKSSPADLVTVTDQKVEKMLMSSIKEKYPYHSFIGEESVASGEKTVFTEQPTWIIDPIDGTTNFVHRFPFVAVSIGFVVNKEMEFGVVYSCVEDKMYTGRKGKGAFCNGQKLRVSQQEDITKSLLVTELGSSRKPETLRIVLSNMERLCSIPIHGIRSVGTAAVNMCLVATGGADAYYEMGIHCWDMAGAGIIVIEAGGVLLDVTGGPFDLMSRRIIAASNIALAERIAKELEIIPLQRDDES
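Measured: the HTRF emission ratio (665/620 nm) plus the 620 nm donor channel, each fitted to the Hill equation to give AC50. Cells were CHO-M1 given compounds up to 46 uM and a 30 min carbachol stimulation at 37C.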
Starred values were filed as active, the others as inactive; u = inconclusive; x = not tested or not shown; ! = not confirmed by another sample; [ ] = remark or other dose. Compounds with a hit are over-represented: about 8.9% of the library has one in this group of screens. Unless noted, calls come from the whole dose curve; as a rule, active = well fitted curve in the direction sought with a large enough effect; inconclusive = small, poorly fitted or top-dose-only effect, or another doubt; inactive = no such curve, though single readings can be large; an effect the other way counts as inactive or inconclusive. Unless noted, % is set by controls: 0 for no effect and ±100 for the full control effect.

SMILES	HPGD block	ALDH1A1 inh	NPSR antagonist	IMPase Li inh	12-hLO inh	IMPase cell inh
COC(=O)CCC(=O)N1CCCC(CNS(=O)(=O)c2ccc(OC)cc2)C1 (configuration not stated)	x	8.91µM*	-17.5%	2.7%	x	x
O=C1CN(C(=O)COC(=O)CCSc2ccccc2Cl)c2ccccc2N1	17.8µM*	14.1µM*	-0.4%[46.1 µM]	29.7%[38.3 µM]	-0.4%	-1.9
COc1cc(N=Nc2cccc(S(N)(=O)=O)c2)c2ccccc2c1N	-11.6%	7.94µM*!	-4.1%	0.2%	u	x
CCN(CC)S(=O)(=O)c1cccc(NC(=O)Nc2cccc(C(F)(F)F)c2)c1	-17.0%	5.1%	10µM*	59.6%[38.3 µM]	-7.2%	9.9
CO/N=C/NC(=O)c1c(OC)ccnc1Oc1ccccc1	-8.5%	6.31µM*	-3.8%[46.1 µM]	4.1%[38.3 µM]	4.2%	-6.9
Cc1c(C(=O)O)nc(/C=C\C(=O)O)[nH]c1=O	-4.8%	20.3%[13.5 µM]	x	-1.2%	-0.8%[11.4 µM]	x
Cn1nc(C(C)(C)C)cc1C(=O)NNC(=O)c1ccc(C(F)(F)F)cc1	x	x	4.0%	x	x	x
CC(C)c1ccc(NC(=O)COc2nncc3ccccc23)cc1	x	u	-13.0%[46.1 µM]	x	-2.6%	-6.7
COc1ccc(CCNCc2ccc(OCc3ccc(Cl)nc3)c(OC)c2)cc1OC	-5.5%	2.1%	-9.8%[46.1 µM]	43.8%[38.3 µM]	0.9%	-9.6
CS(=O)(=O)Nc1ccc([N+](=O)[O-])cc1OC1CCCCC1	-28.5%	22.4µM*	x	4.3%	-5.1%	-0.6
COc1ccc(C(=O)OCC(=O)c2c(N)n(C)c(=O)n(C)c2=O)cc1OC	x	2.8%	-3.9%	u	x	x
COc1ccc(C2C(C(=O)OC3CCCCC3)=C(C)Nc3nnnn32)c(OC)c1OC (configuration not stated)	-10.5%	-2.0%	-25.1%	2.1%	-2.1%	x
Cc1cc2ncn(N)c2cc1C	-4.8%	-13.1%	-6.0%[46.1 µM]	7.9%[38.3 µM]	0.5%	-2.7
CN1CCN(C(=O)c2c(NC(=O)c3ccco3)sc3c2CCC(C(C)(C)C)C3)CC1 (configuration not stated)	-18.9%	12.6µM*	-3.0%[46.1 µM]	u	-11.1%	u
Cc1cccc(CNc2nc(-c3cccnc3)nc3ccccc23)c1	-25.8%	u	x	22.2%	-4.5%	x
Nc1ncn([C@@H]2O[C@H](CO)[C@@H](O)[C@H]2O)c(=O)n1	-8.1%	22.4µM*!	-5.3%[46.1 µM]	1.9%	-5.9%	1.5
CCNc1nc(NCC)nc(ON=C(C)C)n1	1.7%	8.2%	6.6%[46.1 µM]	-4.5%[38.3 µM]	6.6%	-3.8
S=C(Nc1ccc2nsnc2c1)N1CCCCCC1	x	0.1%	17.9%	-1.7%	x	x
Oc1cc2c(cc1C(c1ccc(Br)cc1)N1CCCC1)OCO2 (configuration not stated)	x	2µM*	-7.3%	5.8%	x	x
CC(=O)NC1C(c2nc3ccccc3s2)=C(c2ccccc2)C(=O)N1c1ccc(C)cc1 (configuration not stated)	-24.3%	7.94µM*	u	3.8%[38.3 µM]	-4.0%	8.0
Cc1ccc(S(=O)(=O)NCC(=O)OCC(=O)c2cc(C)n(-c3ccccc3)c2C)cc1	-16.0%	u	4.7%	3.3%	-0.5%	x
CCOC(=O)C1=C(C)Nc2nnnn2C1c1ccccc1Cl (configuration not stated)	-10.9%	0.708µM*	-11.5%[46.1 µM]	-0.9%	-8.7%	-4.1
c1ccc(CCNc2nc(-c3cccnc3)cs2)cc1	-15.3%	u	-7.1%[46.1 µM]	15.7%	6.5%	8.8
Cc1cccc(NC(=O)c2onc3c2CCCC3)n1	-17.5%	22.4µM*	-8.1%	6.8%	-0.8%	x
CCC(C)c1ccc(O)c(NC(=O)c2cccnc2)c1 (configuration not stated)	-9.6%	11.2µM*	-17.1%[46.1 µM]	10µM*	3.3%	0.5
SMILES	HPGD block	ALDH1A1 inh	NPSR antagonist	IMPase Li inh	12-hLO inh	IMPase cell inh
Cc1ccc(C2CC(=O)N3CN(c4ccc(Br)cc4)CSC3=C2C#N)o1 (configuration not stated)	u	u	-22.3%[46.1 µM]	u	u	-5.6
C=C1C(=O)C=C2CN(C(=O)c3ccccc3)[C@@](Cc3ccc(F)cc3)(C(=O)OC)[C@@H]12	15.8µM*	-0.9%	1.58µM*	25.8%	-5.2%	x
CCOc1cnc(-c2c(-c3c(Cl)cccc3Cl)noc2C)o1	x	u	-40.6%	16.0%	x	x
Cc1cccc(C)c1OCC(=O)N/N=C/C=C/c1ccco1	x	12.6µM*	-19.4%	-7.4%	x	x
COc1ccc(CC(=O)OCC(=O)Nc2ccc(N3CCOCC3)cc2)cc1	x	25.1µM*	-8.6%	x	x	x
Cc1cc(C)c2c(N)c(-c3nc4ccccc4[nH]3)sc2n1	-16.6%	-10.7%	-10.7%[46.1 µM]	-0.3%[38.3 µM]	-1.6%	7.6
O=[N+]([O-])c1ccc(/C=N/n2c(-c3cccnc3)n[nH]c2=S)cc1	x	2.82µM*	u	x	0.4%	0.8
O=c1c(O)c(-c2ccc(O)cc2)oc2cc(O)cc(O)c12	28.2µM*!	-5.5%[20.9 µM]	x	34.5%	-8.2%	20.2
Nc1nc(CSc2nnnn2-c2ccc(Cl)cc2)nc(N2CCOCC2)n1	-6.3%	3.7%	-5.5%[46.1 µM]	u	-2.6%	-1.0
O=C(Nc1cccc(Cl)c1)c1c(NC(=O)C(F)(F)F)sc2c1CCCC2	x	x	x	x	x	8.1
CCCCN(C)C(=O)c1nc2ccccn2c1CN1CCN(C(=O)c2cccs2)CC1	x	6.31µM*	10.3%	13.8%	x	x
Cc1cc(C)c(C#N)c(SCC(=O)c2ccccc2)n1	x	22.4µM*	28.4%	12.1%	x	x
CCOC(=O)c1ccc(N2C(=O)CC(N3CCN(C(=O)c4ccco4)CC3)C2=O)cc1 (configuration not stated)	0.7%	u	-3.0%[46.1 µM]	-2.6%[38.3 µM]	-4.1%	-5.1
CCC(=O)Nc1ccc(Cl)c(NC(=O)c2cccc(OC)c2)c1	x	-9.6%	-3.6%	0.6%	x	x
CCOC(=O)c1ccc(Cl)c(NC(=O)c2cccnc2)c1	x	11.2µM*	-3.3%	1.7%	x	x
CC(C)(C)N1C(=O)[C@H]2[C@H]3[C@H](O)[C@H](O)C/C(=N/OCc4ccccc4)[C@@H]3CC[C@@H]2C1=O	x	-13.4%[13.5 µM]	x	x	x	x
O=C(N/N=C/c1cn(-c2ccccc2)nc1-c1cc2ccccc2o1)c1c[nH]c2ccccc12	x	u	-32.6%	-1.8%	x	x
O=C(O)c1ccc(N/N=C/c2cccc(F)c2)cc1	u	20µM*	-13.4%	-7.7%	-6.4%	x
Cc1ccc(S(=O)(=O)Nc2ccc(-c3nc4cc(NS(=O)(=O)c5ccc(C)cc5)ccc4o3)cc2)cc1	u	u	10µM*	5.9%[38.3 µM]	u	-2.9
Cc1ccc(C2Oc3ccccc3C3=C2C(c2cccs2)n2ncnc2N3)cc1 (configuration not stated)	-14.2%	11.2µM*	-24.3%[46.1 µM]	15.3%[38.3 µM]	-21.7%	6.7
N/C(=N\OC(=O)c1ccco1)c1cccc([N+](=O)[O-])c1	x	u	-10.6%	-0.9%	x	x
CCN1CCN(CCCN(Cc2ccco2)C(=S)Nc2ccc(C)c(Cl)c2)CC1	x	-13.1%	-1.8%	17.1%	x	x
CCc1ccc(/C=N/N2CCN(c3ccccn3)CC2)cc1	x	x	10.9%	x	x	x
CCCSc1ccc(C(=O)Nc2ccc(Cl)cc2)cn1	x	8.6%	-1.9%	-0.1%	x	x
COc1ccc(CNC(=O)COC(=O)/C=C/c2ccco2)cc1	x	25.1µM*	5.2%	7.3%	x	x
